Results on seven molecules are retold here after the supplement of paper PMC13380429.

Assay [1] concerns Vero E6 infected with SARS-CoV-2. Put plainly: morphology score (similarity to uninfected cells); higher = more like uninfected cells. Particulars: 24 h.
The test system is the same in assay [2]. Put plainly: SARS-CoV-2 infection rate relative to infected DMSO; higher = more infection, active = 60 or less. As to conditions: 24 h.

For the molecule `COc1cc([C@@H]2c3cc4c(cc3[C@@H](O[C@@H]3O[C@@H]5CO[C@@H](c6cccs6)O[C@H]5[C@H](O)[C@H]3O)[C@H]3COC(=O)[C@H]23)OCO4)cc(OC)c1O` [teniposide] (10 µM), the morphology score in assay [1] was -0.0983. Also, the SARS-CoV-2 infection rate in assay [2] was 111% (inactive).

The molecule `C(#CCN1CCCC1)CN1CCCC1` [tremorine] (10 µM) registered a morphology score in assay [1] of 0.107. In addition, in assay [2], the SARS-CoV-2 infection rate is 96% (inactive).

On to `O=C(Nc1ccncc1)c1cc([N+](=O)[O-])ccc1Cl` (10 µM), for which the morphology score in assay [1] was 0.143. The SARS-CoV-2 infection rate in assay [2] is 87% (inactive).

On to `Cc1cn2nc([C@@H]3CCCCN3C(=O)c3cc(Cl)ccc3NS(C)(=O)=O)cc2nc1N1CC[C@H](N)C1` [presatovir] (10 µM), for which the morphology score in assay [1] amounted to 0.215. The SARS-CoV-2 infection rate in assay [2] was 89% (inactive).

With `N#Cc1cccc(C(=O)Nc2cc(-c3ccccc3)nn2-c2ccccc2)c1` (10 µM), the morphology score in assay [1] is -0.166. For the same molecule, in assay [2], the SARS-CoV-2 infection rate was 104% (inactive).

Molecule `NS(=O)(=O)NCCNc1nonc1/C(=N/O)Nc1ccc(F)c(Br)c1` (10 µM) displayed a morphology score in assay [1] of 0.162. The SARS-CoV-2 infection rate in assay [2] was 112% (inactive).

Take `CNC(=O)[C@H](Cc1ccccc1)NC(=O)[C@H](CC(C)C)[C@H](CSc1cccs1)C(=O)NO` [batimastat] (10 µM): in assay [1], the morphology score is 0.0292. In assay [2], the SARS-CoV-2 infection rate was 104% (inactive).
